Drawing on ChEMBL document CHEMBL3433997, “St. Jude Leishmania screening dataset” (2016), this text covers inhibition for 40 molecules.

What is called inhibition is the drop in the measured response relative to a control, in per cent.

Each structure is given as a SMILES string.

The target of this assay is Hexose transporter 1 (Plasmodium falciparum) (UniProt O97467). The assay can be described thus: ST_JUDE_LEISH: Cytotoxicity at 2uM final concentration against transgenic Leishmania Mexicana promastigotes LmPfHT that are glucose transport deficient and complemented with the Plasmodium falciparum hexose transporter. Activity is measured by DNA content using SYBR green in vitro. Format: functional.
As for `CC(C)(C)c1ccc(-c2ccccc2CNC(=O)c2cccc(O)c2)cc1`, the inhibition came out at 6.5%.
With `CCCCCCc1cc(OC)c(OC)cc1C(C)Nc1ccnc2cc(Cl)ccc12` (stereo not given) the figure was 5.09%; with `Cc1cc(=O)c(-c2ccc(OCCSc3ccc(C(F)(F)F)cn3)cc2)c(C)[nH]1`, 5.13%; with `Cc1ccc(NC(=O)NC2CCN(CCC(NC(=O)Cc3ccccc3)c3ccc(Cl)c(Cl)c3)CC2)cc1` (stereo not given), -2.83%.
In the case of `NC(=O)c1ccccc1Nc1nc(Nc2cc[nH]n2)ncc1Cl` it was 4.28%; in that of `COc1cc2nccc(Nc3ccc(NC(=O)c4ccc(C)cc4)c(O)c3)c2cc1OC`, 9.16%; in that of `CN(CCO)Cc1ccc(-c2ccc(NS(=O)(=O)c3cccc4cccnc34)cc2)cc1`, 81.8%.
Regarding `O=C(N[C@@H](CC1CCCCC1)C(=O)NC1CC1)c1ccc(O)c(-c2cccc(C(F)(F)F)c2)c1`, the inhibition stood at 2.6%.
Consider `Cc1cccc2nc(-c3ccc(-c4cccc(NC(=O)c5cncn5C)c4)s3)[nH]c12`, for which the inhibition turned out to be 2.43%.
In the case of `CCN(CC)CCN(Cc1ccc(-c2ccc(C(F)(F)F)cc2)cc1)C(=O)Cn1c(CCc2cccc(F)c2F)cc(=O)c(C)c1C` it was 8.35%; in that of `N#CCCN1CCN(Cc2ccc(-c3ccc(-c4nc5cc(F)ccc5[nH]4)s3)cc2)CC1`, 0.84%.
In the case of `COc1ccccc1NS(=O)(=O)c1cc(C(=O)Nc2ccc(N3CCOCC3)c(S(=O)(=O)Nc3ccccc3Cl)c2)ccc1Cl` it was 2.83%; in that of `Nc1nccc2ccc(-c3ccc(NC(=O)Nc4cc(C(F)(F)F)ccc4F)cc3)cc12`, 4.94%.
With `O=C(NC1CC1)c1ccc(N2CCC(Cc3ccccc3)CC2)c([N+](=O)[O-])c1` the figure was 0.86%; with `Brc1cc(CNCCCNc2nc3ccccc3[nH]2)sc1Br`, 9.1%.
`O=C(NCCCCN1CCC(c2ccc3ccccc3c2O)CC1)c1ccc(-c2ccc(Cl)cc2)cc1`: the inhibition stood at 3.32%.
`CCCCCCCN1CC[C@@H](C[C@H](N)Cc2ccnc3ccc(OC)cc23)[C@@H](CC)C1`: the inhibition was -1.97%.
As for `COc1cc2nc(N[C@@H](CO)c3ccccc3)nc(NCc3ccccc3)c2cc1OC`, the inhibition worked out at 2.17%.
With `O=S(=O)(NCCN1CCCC1)c1cccc(-c2cccc(CNCc3ccccc3)c2)c1` the figure was 17.2%; with `Cc1[nH]c(C)c(-c2ccc(CCc3ccc(F)cc3F)cc2)c(=O)c1Cl`, 1.94%; with `Cc1cc(Nc2cccc(C#N)c2)nc(Nc2ccccc2C)n1`, 91.1%.
In the case of `COc1cc(Cc2cnc(N)nc2N)cc(OCCCCc2ccc([N+](=O)[O-])cc2)c1OC` it was -1.89%; in that of `CCCC(C)Nc1nc(C)cc(N[C@@H](CC(C)C)C(=O)NCc2cccc(F)c2)n1` (stereo not given in full), 5.69%; in that of `COc1ccc(C=Cc2cc(=N)c3ccccc3[nH]2)cc1Br`, 2.29%.
With `O=S(=O)(Nc1cccc(CCN2CCC(N3CCCCC3)CC2)c1)c1cccc(C(F)(F)F)c1` the figure was 3.24%; with `Cc1cc(=O)c(-c2ccc(OCc3ccc(OC(F)(F)F)cc3)cc2)c(C)[nH]1`, 4.41%.
As for `COC(=O)c1cc(/C(C)=N/Nc2nc3ccccc3[nH]2)ccc1O`, the inhibition was 5.41%.
In the case of `O=C(/C=C/c1ccc(Cl)c(Cl)c1)NCCCCCN1CCCC(C(=O)Nc2ccc(F)c(Cl)c2)C1` (stereo not given) it was 5.25%; in that of `O=C(Nc1ccccc1)OCCOc1ccc(CC2SC(=O)NC2=O)cc1` (stereo not given), 3.76%.
In the case of `CC1=C(C(=O)Nc2ccc(Cl)cc2)C(c2ccncc2)n2nc(C(F)(F)F)nc2N1` (stereo not given) it was 2.96%; in that of `COc1cc2nc(NCCc3ccccc3)nc(NCc3ccc(C#N)cc3)c2cc1OC`, 6.39%; in that of `COc1cc2nc(NCCCOC(C)C)n3nc(-c4ccccc4)nc3c2cc1OC`, 10.4%.
In the case of `CN(C(=O)Nc1ccc(F)cc1)C1CCN(CCCCCNC(=O)/C=C/c2ccc(Cl)c(Cl)c2)CC1` it was 1.65%.
With `CCN(CCCN1CCCCC1)c1cc(C)nc(Nc2ccc(OC)cc2)n1`, the inhibition is -1.06%.
With `Fc1ccc2c(NN=Cc3ccccc3)ccnc2c1` the figure was 1.07%; with `COc1cc(CNCCCCCCNCc2cc(OC)cc3ccccc23)c2ccccc2c1`, 11.7%.
With `CC1(C)CNCc2cc(NC(=O)/C=C/c3ccc(Cl)cc3)ccc21` the figure was -2.52%; with `C=CCc1cc(C2CCN(CCCCNC(=O)c3ccc(-c4ccc(C#N)cc4)cc3)CC2)c(OCC(N)=O)c2c1CCCC2`, 2.67%; with `CON(CCCN(C)C)C(=N)N`, 2.02%.
For `CCn1c(Sc2ccc(C#N)c([N+](=O)[O-])c2)nnc1-c1cccc(Cl)c1`, the inhibition was determined as 14.9%.
